Source: PubChem BioAssay (NCI)
The panel holds about 79,000 compounds, 15% with a hit somewhere; the sample as a whole holds those more often. Calls of active or inactive are those of the source. No stated cut-off is given here; in the data, active means growth inhibition above about 70%; inactive means the rest.

Experiments:
[1] = NCI Yeast Anticancer Drug Screen. Data for the mlh1 rad18 strain (AID 175); conditions: S. cerevisiae mlh1 rad18 strain growth inhibition, stronger effect = higher value
Summary of the method: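 Yeast w/ defined DNA-repair lesions; compound exposure; growth vs vehicle controls → % inhibition.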

[2] = NCI Yeast Anticancer Drug Screen. Data for the rad18 strain (AID 177); conditions: S. cerevisiae rad18 mutant growth inhibition, stronger effect = higher value
Summary of the method: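 Readout: growth inhibition vs vehicle controls. Cells: genetically altered yeast strain, DNA repair defect.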

[3] = NCI Yeast Anticancer Drug Screen. Data for the wt1 strain (AID 149);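 further: 0% = growth of vehicle-treated wt1 cultures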; conditions: S. cerevisiae wt1 strain (SPY 50644) growth inhibition, stronger effect = higher value
Summary of the method: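 Yeast wt1 strain exposed to compounds; growth inhibition measured relative to vehicle-treated controls.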

[4] = NCI Yeast Anticancer Drug Screen. Data for the rad50EPP+ strain (AID 151);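 further: 0% = growth of vehicle-treated control cultures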; conditions: S. cerevisiae rad50 mutant strain, stronger effect = higher value
Summary of the method: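 Growth inhibition read against vehicle controls in rad50EPP+ yeast, a strain altered in DNA damage repair, after compound exposure.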

[5] = NCI Yeast Anticancer Drug Screen. Data for the mgt1 strain (AID 153); conditions: S. cerevisiae mgt1 mutant growth inhibition, stronger effect = higher value
Summary of the method: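 mgt1 yeast grown with test compound; read-out is growth inhibition versus vehicle-treated cultures.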

[6] = NCI Yeast Anticancer Drug Screen. Data for the rad50 strain (AID 155);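 further: 0% = growth of vehicle-only cultures of the same strain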; conditions: S. cerevisiae rad50 strain growth inhibition, stronger effect = higher value
Summary of the method: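 Yeast carrying a defined DNA repair defect were exposed to test compounds, and growth was compared with vehicle-treated controls to give percent inhibition.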

[7] = NCI Yeast Anticancer Drug Screen. Data for the mec2-1 strain (AID 157); conditions: S. cerevisiae mec2-1 strain, stronger effect = higher value
Summary of the method: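 Yeast mec2-1 mutant treated with compound. Readout: growth inhibition vs vehicle controls.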

[8] = NCI Yeast Anticancer Drug Screen. Data for the sgs1 mgt1 strain (AID 161);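 further: 0% = growth of cultures given vehicle only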; conditions: S. cerevisiae sgs1 mgt1 strain, stronger effect = higher value
Summary of the method: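 Mutant yeast exposed to compound; growth scored against vehicle-only wells.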

[9] = NCI Yeast Anticancer Drug Screen. Data for the CLN2oe strain (AID 163);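 further: 0% = growth of vehicle-only control cultures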; conditions: S. cerevisiae CLN2oe strain, stronger effect = higher value
Summary of the method: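 Read-out: yeast growth inhibition, expressed relative to vehicle-only controls. The strain bears an engineered cell-cycle alteration.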

[10] = NCI Yeast Anticancer Drug Screen. Data for the cln2 rad14 strain (AID 165);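 further: 0% = growth equal to vehicle treated cultures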; conditions: S. cerevisiae cln2 rad14 strain, stronger effect = higher value
Summary of the method: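 cln2 rad14 yeast strain; compound exposure; growth inhibition read vs vehicle controls.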

[11] = NCI Yeast Anticancer Drug Screen. Data for the bub3 strain (AID 167); conditions: S. cerevisiae bub3 mutant strain, stronger effect = higher value
Summary of the method: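 Compounds were applied to a genetically altered yeast strain carrying a cell-cycle control defect. Growth inhibition was scored against vehicle-treated controls.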

[12] = NCI Yeast Anticancer Drug Screen. Data for the mlh1 strain (AID 171);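 further: 0% = growth of vehicle-treated control cultures of the same strain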; conditions: S. cerevisiae mlh1 strain growth inhibition, stronger effect = higher value
Summary of the method: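 Read-out: growth inhibition versus vehicle controls. Strain: engineered yeast with a defined DNA repair or cell cycle defect, compound-treated.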

[13] = NCI Yeast Anticancer Drug Screen. Data for the sgs1 strain (AID 173);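 further: 0% = growth of vehicle-only control cultures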; conditions: S. cerevisiae sgs1 mutant, stronger effect = higher value
Summary of the method: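 Read-out: yeast growth inhibition relative to vehicle controls, following compound exposure of a strain with a defined DNA repair/cell cycle alteration.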

[14] = NCI Yeast Anticancer Drug Screen. Data for the rad14 strain (AID 159);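 further: 0% = growth of vehicle-treated control cultures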; conditions: S. cerevisiae rad14 strain growth inhibition, stronger effect = higher value
Summary of the method: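 Yeast cells carrying a defined DNA-repair defect were exposed to compounds, and growth inhibition was calculated relative to vehicle-treated control cultures.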

[15] = NCI Yeast Anticancer Drug Screen. Data for the wt2 strain (AID 169);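 further: 0% = growth of vehicle-treated yeast cultures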; conditions: S. cerevisiae wt2 strain growth inhibition, stronger effect = higher value
Summary of the method: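 Read-out: growth inhibition versus vehicle-treated control cultures after compound exposure of the yeast strain.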

[16] = at 5.0 µM (retest, dose inferred, filed as 0.5)
[17] = at 50.0 µM (retest, dose inferred, filed as 5.0)

Measured: growth inhibition

CNC(=O)OCc1c(COC(=O)NC)c(C)n(-c2ccc(Br)cc2)c1C
inactive: [1]; [16] 25% | [2]; at 1.2 µM -19% | [2]; at 3.7 µM -12% | [2]; at 11.0 µM -5% | [2]; at 33.0 µM 43%
active: [1]; [17] 84% | [1]; at 50.0 µM 86.8% | [2]; at 100.0 µM 96%

CC(C)C(=O)CC(Sc1ccc(N)cc1)c1ccccc1 (centres undefined)
inactive: [3]; at 1.2 µM -4% | [3]; at 3.7 µM -4% | [3]; at 11.0 µM -1% | [3]; at 33.0 µM 10% | [3]; at 100.0 µM 18% | [4]; at 1.2 µM -5% | [4]; at 3.7 µM -4% | [4]; at 11.0 µM 1% | [4]; at 33.0 µM 6% | [4]; at 100.0 µM 8% | [5]; at 1.2 µM -2% | [5]; at 3.7 µM -5% | [5]; at 11.0 µM 27% | [5]; at 33.0 µM 32% | [5]; at 100.0 µM 58% | [6]; at 1.2 µM -1% | [6]; at 3.7 µM 1% | [6]; [16] -22% | [6]; at 11.0 µM -19% | [6]; at 33.0 µM 24% | [6]; at 50.0 µM 55.6% | [6]; at 100.0 µM 42% | [7]; at 1.2 µM 1% | [7]; at 3.7 µM -2% | [7]; [16] -2% | [7]; at 11.0 µM 10% | [7]; at 33.0 µM 27% | [7]; at 50.0 µM 36.5% | [7]; at 100.0 µM 40% | [8]; [16] -26% | [8]; at 50.0 µM 53% | [9]; at 1.2 µM -2% | [9]; at 3.7 µM -13% | [9]; at 11.0 µM -7% | [9]; at 33.0 µM 20% | [9]; at 100.0 µM 35% | [10]; [16] -3% | [10]; [17] 57% | [10]; at 50.0 µM 27.8% | [12]; at 1.2 µM 1% | [12]; at 3.7 µM -2% | [12]; at 11.0 µM 7% | [12]; at 33.0 µM 30% | [12]; at 100.0 µM 48% | [13]; at 1.2 µM 0% | [13]; at 3.7 µM 4% | [13]; at 11.0 µM 22% | [13]; at 33.0 µM 62% | [1]; [16] -19% | [1]; at 50.0 µM 42.5% | [2]; at 1.2 µM -8% | [2]; at 3.7 µM -2% | [2]; at 11.0 µM 12% | [2]; at 33.0 µM 30% | [2]; at 100.0 µM 52%
active: [6]; [17] 77% | [7]; [17] 88% | [8]; [17] 87% | [11]; at 1.2 µM 87% | [11]; at 3.7 µM 89% | [11]; [16] 89% | [11]; at 11.0 µM 90% | [11]; at 33.0 µM 91% | [11]; [17] 98% | [11]; at 50.0 µM 85.1% | [11]; at 100.0 µM 92% | [13]; at 100.0 µM 79% | [1]; [17] 85%

CC(C)OC(=O)NNc1cccc(Cl)c1
active: [3]; at 33.0 µM 95% | [3]; at 100.0 µM 96% | [4]; at 11.0 µM 93% | [4]; at 33.0 µM 98% | [4]; at 100.0 µM 98% | [5]; at 11.0 µM 87% | [5]; at 33.0 µM 98% | [5]; at 100.0 µM 99% | [6]; at 11.0 µM 98% | [6]; at 33.0 µM 98% | [6]; [17] 95% | [6]; at 50.0 µM 96.1% | [6]; at 100.0 µM 97% | [7]; at 33.0 µM 96% | [7]; [17] 96% | [7]; at 50.0 µM 99.2% | [7]; at 100.0 µM 98% | [14]; at 11.0 µM 76% | [14]; at 33.0 µM 98% | [14]; at 100.0 µM 98% | [8]; [17] 98% | [8]; at 50.0 µM 96.8% | [9]; at 100.0 µM 84% | [10]; [17] 99% | [10]; at 50.0 µM 97.8% | [11]; [16] 83% | [11]; at 11.0 µM 98% | [11]; at 33.0 µM 98% | [11]; [17] 98% | [11]; at 50.0 µM 99% | [11]; at 100.0 µM 98% | [15]; at 11.0 µM 80% | [15]; at 33.0 µM 97% | [15]; at 100.0 µM 98% | [12]; at 33.0 µM 98% | [12]; at 100.0 µM 99% | [13]; at 11.0 µM 97% | [13]; at 33.0 µM 98% | [13]; at 100.0 µM 98% | [1]; [17] 96% | [1]; at 50.0 µM 98% | [2]; at 11.0 µM 98% | [2]; at 33.0 µM 98% | [2]; at 100.0 µM 98%
inactive: [3]; at 1.2 µM 1% | [3]; at 3.7 µM 8% | [3]; at 11.0 µM 35% | [4]; at 1.2 µM 6% | [4]; at 3.7 µM 33% | [5]; at 1.2 µM 0% | [5]; at 3.7 µM 7% | [6]; at 1.2 µM 4% | [6]; at 3.7 µM 26% | [6]; [16] 13% | [7]; at 1.2 µM 0% | [7]; at 3.7 µM 11% | [7]; [16] 21% | [7]; at 11.0 µM 55% | [14]; at 1.2 µM 4% | [14]; at 3.7 µM 12% | [8]; [16] 27% | [9]; at 1.2 µM -7% | [9]; at 3.7 µM -6% | [9]; at 11.0 µM 17% | [9]; at 33.0 µM 53% | [10]; [16] 51% | [11]; at 1.2 µM 3% | [11]; at 3.7 µM 44% | [15]; at 1.2 µM 1% | [15]; at 3.7 µM 13% | [12]; at 1.2 µM -1% | [12]; at 3.7 µM 4% | [12]; at 11.0 µM 55% | [13]; at 1.2 µM 2% | [13]; at 3.7 µM 23% | [1]; [16] 69% | [2]; at 1.2 µM 9% | [2]; at 3.7 µM 61%
